Measurements published in PubChem BioAssay (Tox21).
Values joined by “and” are separate entries in the source; they are usually repeats but may differ in a detail not shown here. Equal entries are not always repeated. More than one record can exist for a structure, and the calls need not agree. Active and inactive are the calls of the source. A call without a number means that no potency is given here. Unless noted, the call rests on the fitted dose curve; in most records, active means well fitted curve in the direction sought with a large enough effect in the repeat runs; inconclusive means weak or mixed curves; inactive means no such curve, though single readings can be large; an effect the other way counts as inactive or inconclusive.

What was measured:
[1] = qHTS assay to identify small molecule antagonists of the thyroid receptor (TR) signaling pathway - cell viability counter screen (AID 743064); further: nearly all actives have a fitted effect of over 50% in size; further: potency means the concentration at half of the fitted maximal effect
In short: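 Counter screen for cytotoxicity: compound plus T3 (1 nM final) on GH3.TRE-Luc cells, 23.5 h at 37 °C, then fluorescence viability readout with CellTiter-Fluor.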

[2] = qHTS assay to identify small molecule antagonists of the thyroid receptor (TR) signaling pathway (AID 743065); further: nearly all actives have a fitted effect of over 55% in size; further: potency means the concentration at half of the fitted maximal effect
In short: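 GH3.TRE-Luc rat pituitary cells (two TREs driving luciferase) were dosed with compound, then stimulated with 1 nM T3 (final) for 23.5 h at 37 C. ONE-Glo luminescence was the read-out, with CellTiter-Fluor fluorescence as the cytotoxicity counter-screen.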

[3] = system: thyroid hormone receptor (rat, GH3 cells); experiment: qHTS assay to identify small molecule agonists of the thyroid receptor (TR) signaling pathway (AID 743066; calls by dose curve; further: potency means the concentration at half of the fitted maximal effect)
[4] = qHTS assay to identify small molecule antagonists of the estrogen receptor alpha (ER-alpha) signaling pathway - cell viability counter screen (AID 743074; calls by dose curve; further: nearly all actives have a fitted effect of over 45% in size; further: potency means the concentration at half of the fitted maximal effect)
[5] = qHTS assay to identify small molecule antagonists of the estrogen receptor alpha (ER-alpha) signaling pathway using the BG1 cell line - cell viability counter screen (AID 743081);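 further: compound given together with 17beta-estradiol as the ER stimulus; nearly all actives have a fitted effect of over 45% in size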; further: potency means the concentration at half of the fitted maximal effect
Aromatase (Homo sapiens) = Aromatase (Homo sapiens) (UniProt P11511); experiment: qHTS assay to identify aromatase inhibitors (AID 743083); further: nearly all actives have a fitted effect of over 55% in size; further: potency means the concentration at half of the fitted maximal effect
Sequence of Aromatase (Homo sapiens) (P11511 whole entry, looked up): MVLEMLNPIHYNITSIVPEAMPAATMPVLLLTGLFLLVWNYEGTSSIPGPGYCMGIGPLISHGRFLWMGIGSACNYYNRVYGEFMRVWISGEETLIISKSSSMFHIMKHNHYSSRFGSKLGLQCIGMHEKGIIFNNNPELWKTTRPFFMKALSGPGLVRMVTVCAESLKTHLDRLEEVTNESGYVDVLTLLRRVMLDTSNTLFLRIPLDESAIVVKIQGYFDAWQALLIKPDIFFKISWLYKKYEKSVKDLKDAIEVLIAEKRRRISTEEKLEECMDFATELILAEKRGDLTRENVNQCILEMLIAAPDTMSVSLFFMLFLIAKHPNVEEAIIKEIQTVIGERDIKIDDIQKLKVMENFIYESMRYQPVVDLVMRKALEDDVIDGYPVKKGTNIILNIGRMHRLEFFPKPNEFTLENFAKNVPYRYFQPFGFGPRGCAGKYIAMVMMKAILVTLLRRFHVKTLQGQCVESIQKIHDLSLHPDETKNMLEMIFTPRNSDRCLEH

[6] = qHTS assay to identify aromatase inhibitors - cell viability counter screen (AID 743084);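 further: cells stimulated with testosterone during compound exposure; nearly all actives have a fitted effect of over 55% in size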; further: potency means the concentration at half of the fitted maximal effect
[7] = biological target: Aryl hydrocarbon receptor (Homo sapiens) (UniProt P35869); experiment: qHTS assay to identify small molecule that activate the aryl hydrocarbon receptor (AhR) signaling pathway (AID 743085); further: nearly all actives have a fitted effect of over 15% in size; further: potency means the concentration at half of the fitted maximal effect;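 on activation: HG2L7.5c1 human HepG2 liver cells with stably integrated DRE-driven firefly reporter; series mostly up to about 70 µM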
Sequence of Aryl hydrocarbon receptor (Homo sapiens) (P35869 whole entry, looked up): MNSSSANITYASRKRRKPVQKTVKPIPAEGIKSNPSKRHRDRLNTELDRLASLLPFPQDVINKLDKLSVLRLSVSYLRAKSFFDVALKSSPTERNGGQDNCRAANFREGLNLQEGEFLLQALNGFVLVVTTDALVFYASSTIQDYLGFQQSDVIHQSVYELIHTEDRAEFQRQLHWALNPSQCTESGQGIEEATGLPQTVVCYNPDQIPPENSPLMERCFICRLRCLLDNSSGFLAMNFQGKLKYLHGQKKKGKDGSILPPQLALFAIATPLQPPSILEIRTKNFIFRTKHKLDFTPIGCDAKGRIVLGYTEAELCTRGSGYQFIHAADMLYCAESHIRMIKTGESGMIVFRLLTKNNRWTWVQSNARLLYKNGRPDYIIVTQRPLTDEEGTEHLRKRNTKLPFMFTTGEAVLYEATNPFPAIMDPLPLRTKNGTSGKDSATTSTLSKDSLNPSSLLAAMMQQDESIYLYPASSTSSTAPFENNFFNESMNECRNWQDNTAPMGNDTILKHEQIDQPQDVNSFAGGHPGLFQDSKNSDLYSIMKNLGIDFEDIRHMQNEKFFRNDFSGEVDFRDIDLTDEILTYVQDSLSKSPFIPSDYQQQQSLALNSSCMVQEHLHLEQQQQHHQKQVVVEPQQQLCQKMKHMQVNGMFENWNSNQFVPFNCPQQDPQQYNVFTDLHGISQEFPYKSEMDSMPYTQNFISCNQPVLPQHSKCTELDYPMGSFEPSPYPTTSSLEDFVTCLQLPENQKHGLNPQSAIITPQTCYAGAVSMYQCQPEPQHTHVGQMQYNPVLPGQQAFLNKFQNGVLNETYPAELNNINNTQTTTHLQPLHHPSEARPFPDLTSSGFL
In short: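 Measured in HG2L7.5c1 cells: CellTiter-Fluor signal (30 min incubation, 37C) for viability, then luciferase luminescence (30 min, room temperature). Compound contact time was 24 h at 37C, following a 5 h pre-incubation.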

[8] = qHTS assay to identify small molecule that activate the aryl hydrocarbon receptor (AhR) signaling pathway - cell viability counter screen (AID 743086); further: nearly all actives have a fitted effect of over 45% in size; further: potency means the concentration at half of the fitted maximal effect
In short: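 HepG2-AhR-luc (HG2L7.5c1) cells, 4000/well, treated 24 h at 37 C with compound; viability measured as CellTiter-Fluor fluorescence after 30 min in the same wells as the luciferase read.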

[9] = qHTS assay to identify small molecule antagonists of the peroxisome proliferator-activated receptor gamma (PPARg) signaling pathway - cell viability counter screen (AID 743194); further: nearly all actives have a fitted effect of over 55% in size; further: potency means the concentration at half of the fitted maximal effect
In short: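 Cytotoxicity counter screen in PPARg-bla HEK293H cells, same wells as reporter assay. Compounds plus 50 nM rosiglitazone (final) for 17 h at 37 C, then viability read by CellTiter-Glo luminescence.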

[10] = biological target: Peroxisome proliferator-activated receptor delta (Homo sapiens) (UniProt Q03181); experiment: qHTS assay to identify small molecule agonists of the peroxisome proliferator-activated receptor delta (PPARd) signaling pathway (AID 743212; calls by dose curve)
Sequence of Peroxisome proliferator-activated receptor delta (Homo sapiens) (Q03181 whole entry, looked up): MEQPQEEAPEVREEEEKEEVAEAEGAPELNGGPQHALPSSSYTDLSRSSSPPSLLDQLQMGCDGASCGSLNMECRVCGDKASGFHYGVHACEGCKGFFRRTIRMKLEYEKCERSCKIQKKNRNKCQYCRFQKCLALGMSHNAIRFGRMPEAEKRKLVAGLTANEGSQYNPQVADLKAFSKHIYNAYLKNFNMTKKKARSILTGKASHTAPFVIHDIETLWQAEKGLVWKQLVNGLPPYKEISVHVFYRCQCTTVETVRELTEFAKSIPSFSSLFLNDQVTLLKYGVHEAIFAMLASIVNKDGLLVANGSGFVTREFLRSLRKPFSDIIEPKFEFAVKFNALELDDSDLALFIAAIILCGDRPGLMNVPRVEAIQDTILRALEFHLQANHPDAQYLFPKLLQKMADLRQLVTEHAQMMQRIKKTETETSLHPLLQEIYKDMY
In short: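 Tox21 library screened in GeneBLAzer PPARd UAS-bla HEK293H cells. After compound treatment at 37 C, a FRET-based beta-lactamase substrate was applied for 2 h and fluorescence recorded.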

[11] = biological target: Peroxisome proliferator-activated receptor gamma (Homo sapiens) (UniProt P37231); experiment: qHTS assay to identify small molecule agonists of the peroxisome proliferator-activated receptor gamma (PPARg) signaling pathway (AID 743094; active means well fitted activation curve with a large enough effect in the signal ratio in the repeat runs, not every such curve was filed as active; inconclusive means weak or mixed curves, or effect the other way; inactive means no such curve, though single readings can be large or run the other way; the % refers to the signal ratio)
Sequence of Peroxisome proliferator-activated receptor gamma (Homo sapiens) (P37231 whole entry, looked up): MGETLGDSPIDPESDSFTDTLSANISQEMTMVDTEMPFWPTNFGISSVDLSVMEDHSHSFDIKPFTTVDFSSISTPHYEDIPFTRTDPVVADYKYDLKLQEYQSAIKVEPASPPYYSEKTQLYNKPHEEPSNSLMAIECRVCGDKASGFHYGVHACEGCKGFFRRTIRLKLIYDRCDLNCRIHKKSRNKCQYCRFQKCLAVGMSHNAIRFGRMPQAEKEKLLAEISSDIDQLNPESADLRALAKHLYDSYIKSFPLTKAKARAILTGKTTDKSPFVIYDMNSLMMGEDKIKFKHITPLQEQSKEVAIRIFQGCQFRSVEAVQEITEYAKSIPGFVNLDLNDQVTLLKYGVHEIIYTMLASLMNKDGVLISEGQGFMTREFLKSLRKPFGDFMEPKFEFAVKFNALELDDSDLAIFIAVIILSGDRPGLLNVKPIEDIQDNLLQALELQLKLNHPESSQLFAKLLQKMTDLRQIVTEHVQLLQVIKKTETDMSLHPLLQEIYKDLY
In short: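 Cell-based bla reporter, HEK293H background, PPARg-driven UAS. Pre-incubation 5 h, 37C, 5% CO2. Compound 17 h, 37C. Substrate 1 h RT; fluorescence.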

[12] = qHTS assay for small molecule agonists of the antioxidant response element (ARE) signaling pathway - cell viability counter screen (AID 743203; calls by dose curve; further: nearly all actives have a fitted effect of over 55% in size; further: potency means the concentration at half of the fitted maximal effect)
In short: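 Measured in the same wells as the beta-lactamase ARE reporter, this read-out is CellTiter-Glo luminescence from HepG2 ARE-bla cells given compounds for 16 hrs.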

[13] = qHTS assay to identify small molecule agonists of the peroxisome proliferator-activated receptor delta (PPARd) signaling pathway - cell viability counter screen (AID 743211); further: nearly all actives have a fitted effect of over 55% in size; further: potency means the concentration at half of the fitted maximal effect
In short: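 Following 5 h plating at 37 C and 5% CO2, PPARd UAS-bla HEK293H cells took up test compounds for 17 h. Viability was quantified by luminescence 30 min after CellTiter-Glo addition at room temperature.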

[14] = biological target: Estrogen receptor (Homo sapiens) (UniProt P03372); experiment: qHTS assay to identify small molecule agonists of the estrogen receptor alpha (ER-alpha) signaling pathway (AID 743075; calls by dose curve)
Sequence of Estrogen receptor (Homo sapiens) (P03372 whole entry, looked up): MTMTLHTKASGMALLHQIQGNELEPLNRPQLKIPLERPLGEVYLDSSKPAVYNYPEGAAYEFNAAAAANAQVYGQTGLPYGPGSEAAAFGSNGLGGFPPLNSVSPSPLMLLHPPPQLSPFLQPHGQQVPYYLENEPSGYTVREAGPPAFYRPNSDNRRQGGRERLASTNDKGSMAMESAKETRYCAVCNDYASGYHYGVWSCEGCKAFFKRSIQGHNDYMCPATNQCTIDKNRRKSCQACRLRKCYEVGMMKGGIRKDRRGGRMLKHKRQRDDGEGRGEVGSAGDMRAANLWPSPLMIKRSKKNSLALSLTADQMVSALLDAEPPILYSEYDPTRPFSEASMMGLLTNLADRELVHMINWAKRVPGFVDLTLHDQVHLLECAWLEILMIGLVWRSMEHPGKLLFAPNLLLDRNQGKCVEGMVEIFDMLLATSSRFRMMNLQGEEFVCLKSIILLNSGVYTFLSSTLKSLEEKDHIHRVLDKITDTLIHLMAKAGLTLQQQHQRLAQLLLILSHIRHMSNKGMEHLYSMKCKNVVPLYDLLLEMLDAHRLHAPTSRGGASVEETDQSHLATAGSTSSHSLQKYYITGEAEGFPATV

[15] = qHTS assay to identify small molecule antagonists of the estrogen receptor alpha (ER-alpha) signaling pathway using the BG1 cell line (AID 743080; calls by dose curve;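 further: BG1 cells stimulated with 17beta-estradiol alongside compound; potency means the concentration at half of the fitted maximal effect; nearly all actives have a fitted effect of over 25% in size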)
In short: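 Luciferase inhibition measured with ONE-Glo after 30 min at RT in BG1Luc4E2 cells given test compounds and 17beta-estradiol for 21.5 h at 37 C; CellTiter-Fluor viability read in the same wells beforehand.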

[16] = biological target: Peroxisome proliferator-activated receptor gamma (Homo sapiens) (UniProt P37231); experiment: qHTS assay to identify small molecule antagonists of the peroxisome proliferator-activated receptor gamma (PPARg) signaling pathway (AID 743191; calls by dose curve; further: series mostly up to about 63 µM; nearly all actives have a fitted effect of over 30% in size)
In short: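 GeneBLAzer PPARg UAS-bla HEK293H cells, 5 h post-plating, exposed to compounds 17 h at 37C. LiveBLAzer B/G FRET substrate added for 1 h at room temperature; beta-lactamase reporter read by fluorescence intensity.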

[17] = biological target: Estrogen receptor (Homo sapiens) (UniProt P03372); experiment: qHTS assay to identify small molecule antagonists of the estrogen receptor alpha (ER-alpha) signaling pathway (AID 743069; active means well fitted curve in the direction sought with a large enough effect in the signal ratio in the repeat runs, not every such curve was filed as active; inconclusive means weak or mixed curves, or effect the other way; inactive means no such curve, though single readings can be large or run the other way; the % refers to the signal ratio; further: potency means the concentration at half of the fitted maximal effect)
In short: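 In this cell-based reporter format, GripTite HEK293 cells harbouring ER-alpha-UAS-bla were grown overnight with 2% charcoal-stripped FBS, dosed with DMSO-dissolved compounds, then challenged with 17beta-estradiol. After 18 hr at 37C, beta-lactamase activity was detected by FRET fluorescence.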

SMILES	Potency [1]	Potency [2]	Potency [3]	Potency [4]	Potency [5]	Potency (Aromatase (Homo sapiens))	Potency [6]	Potency [7]	Potency [8]	Potency [9]	outcome [10]	Potency [11]	Potency [12]	Potency [13]	Potency [14]	Potency [15]	Potency [16]	Potency [17]
COc1cc([C@@H]2c3cc4c(cc3[C@@H](O[C@@H]3O[C@@H]5CO[C@@H](C)O[C@H]5[C@H](O)[C@H]3O)[C@H]3COC(=O)[C@H]23)OCO4)cc(OC)c1O	4.28 µM (active)	9.44 µM (active) and 3.4 µM (active)	inactive	inactive	inactive	inactive	inactive	inactive	inactive	inactive	inactive							
CO/N=C(\C(=O)N[C@@H]1C(=O)N2C(C(=O)O)=C(COC(C)=O)CS[C@H]12)c1csc(N)n1 (stereo in doubt)	inactive	inactive	inactive	inactive	inactive				inactive									
CN(C)CCOc1ccc(/C(=C(/CCCl)c2ccccc2)c2ccccc2)cc1	10.6 µM (active) and 10.2 µM (active)	11.9 µM (active) and 8.09 µM (active)	inactive		inactive	21.1 µM (active) and 6.42 µM (active)	45.5 µM (active)	inactive	inactive and 40.5 µM (active)	25.8 µM (active)		inactive	16.1 µM (active)	14.5 µM (active)				
SC1CCCCC1	inactive	inactive	inactive	inactive	inactive	inactive	inactive	inactive	inactive	inactive	inactive	inactive	inactive	inactive				
C[S+](CC[C@H](N)C(=O)O)C[C@H]1O[C@@H](n2cnc3c(N)ncnc32)[C@H](O)[C@@H]1O (some centres undefined)	inactive	inactive	inactive	inactive	inactive	inactive	inactive	inactive				inactive						
CSCC[C@H](NC(=O)[C@H](Cc1ccc(OS(=O)(=O)O)cc1)NC(=O)[C@@H](N)CC(=O)O)C(=O)NCC(=O)N[C@@H](Cc1c[nH]c2ccccc12)C(=O)N[C@@H](CCSC)C(=O)N[C@@H](CC(=O)O)C(=O)N[C@@H](Cc1ccccc1)C(N)=O	inactive	inactive	inactive and 11.9 µM (active)	inactive	inactive	inactive	inactive	inactive				inactive						
CCCCCCCCCCCC[n+]1ccc2ccccc2c1	7.5 µM (active)	3.76 µM (active)		2.13 µM (active)	26.6 µM (active)	10.6 µM (active)		inactive							inactive	7.5 µM (active)		
CCCCCN=C(N)N/N=C/c1c[nH]c2ccc(OC)cc12	inactive	inactive	inactive	inactive	inactive	inactive	inactive		inactive	13.3 µM (active)		inactive	10.6 µM (active)	8.41 µM (active)				
Cc1ccc(Cl)c(N)c1Cl	inactive	inactive	inactive	inactive	inactive	inactive	inactive	inactive	inactive	inactive	inactive	inactive	inactive				inactive	
Cc1cc(F)ccc1-c1cc(N2CC[C@@H](O)[C@H]2CO)ncc1N(C)C(=O)C(C)(C)c1cc(C(F)(F)F)cc(C(F)(F)F)c1	10.7 µM (active)	9.54 µM (active)		43 µM (active)		24 µM (active)	42.6 µM (active)	inactive	38 µM (active)	43 µM (active)			21.4 µM (active)	13.6 µM (active)				
COc1cc2c(cc1O)CCN[C@]21CS[C@@H]2c3c(OC(C)=O)c(C)c4c(c3[C@H](COC1=O)N1[C@@H]2[C@H]2c3c(cc(C)c(OC)c3O)C[C@@H]([C@@H]1O)N2C)OCO4	2.4 nM (active) and 4.3 nM (active)	1.9 nM (active) and 2.7 nM (active)			26.6 µM (active) and 13.7 µM (active)	29.8 nM (active) and 48.6 nM (active)	24.3 µM (active)								inactive	26.6 nM (active) and 43.3 nM (active)		33.8 nM [inconclusive] (active) and 49 nM [inconclusive] (active)
Nc1ccc(N)c([N+](=O)[O-])c1	32.5 µM (active)	inactive	inactive			inactive	61.1 µM (active)	24.3 µM (active)										
CON=C1C[C@]2(C[C@@H]3C[C@@H](C/C=C(\C)C[C@@H](C)/C=C/C=C4\CO[C@@H]5[C@H](O)C(C)=C[C@@H](C(=O)O3)[C@]45O)O2)O[C@H](/C(C)=C/C(C)C)[C@H]1C	5.31 µM (active)	3.76 µM (active) and 5.31 µM (active)		6.01 µM (active) and 23.9 µM (active)		inactive	inactive	inactive	inactive									
COc1cccc(-c2ccc(/C=C\CN3CCCCCC3)cc2Cl)c1	21.6 µM (active)	21.6 µM (active)		inactive	inactive	60.9 µM (active)		inactive	inactive	43.4 µM (active)		inactive	54.2 µM (active)	48.7 µM (active)	inactive			inactive
